The text below walks through data of the supplement of paper PMC7411640.

The test system of this experiment is MDA-MB-468. As to the kind of experiment: phospho-S6 immunofluorescence (DAPI-normalised), per-plate z-score; higher = higher phospho-S6 signal (less pathway suppression). The settings on record: 24 h. The protocol:
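GPCR-targeted compound library (MedChemExpress HY-L006) tested on MDA-MB-468 PTEN-null TNBC cells in 384-well plates at 0.1, 1 or 10 uM, combined with vehicle, GDC0941 450 nM or lapatinib 1 uM, for 24 h. Phospho-S6 (S240/244) immunofluorescence normalised to DAPI and expressed as a per-plate z-score; values are the mean of biological triplicates.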

Structures can show the parent of a compound that is named as a salt.

Take `CN1C[C@H](C(=O)N[C@]2(C)O[C@@]3(O)[C@@H]4CCCN4C(=O)[C@H](Cc4ccccc4)N3C2=O)C[C@@H]2c3cccc4[nH]cc(c34)C[C@H]21` [Dihydroergotamine (mesylate)] (compound 10 µM): the “phospho-S6 immunofluorescence (z-score)” value (co-treatment: GDC0941 450 nM) amounted to 1.05, the “phospho-S6 immunofluorescence (z-score)” value (co-treatment: lapatinib 1 uM) worked out at 0 and the “phospho-S6 immunofluorescence (z-score)” value (co-treatment: vehicle) was found to be 0.86.

As for `CCN(CCCCO)C(C)Cc1ccc(O)cc1` (configuration not stated) [O-desmethyl Mebeverine alcohol (hydrochloride)] (compound 10 µM), the “phospho-S6 immunofluorescence (z-score)” value is -0.73 (co-treatment: GDC0941 450 nM), -0.03 (co-treatment: lapatinib 1 uM) and -0.64 (co-treatment: vehicle).

With `CC(C)(C)NCC(O)c1ccc(O)cc1Cl` (configuration not stated) (compound 10 µM), the “phospho-S6 immunofluorescence (z-score)” value reads like this: (co-treatment: GDC0941 450 nM) 0.77; (co-treatment: lapatinib 1 uM) 0.7; (co-treatment: vehicle) 0.14.

As for `Cc1cccc(C(C)c2c[nH]cn2)c1C` (configuration not stated) [Medetomidine (hydrochloride)] (compound 10 µM), the “phospho-S6 immunofluorescence (z-score)” value is, setting by setting: (co-treatment: GDC0941 450 nM) 0.08; (co-treatment: lapatinib 1 uM) 0.79; (co-treatment: vehicle) 0.41.

For the compound `CN1CCC(c2c[nH]c3ccc(O)cc23)CC1` (compound 10 µM), the “phospho-S6 immunofluorescence (z-score)” value was 0.22 (co-treatment: GDC0941 450 nM), 0.55 (co-treatment: lapatinib 1 uM) and 0.06 (co-treatment: vehicle).

For the compound `COC(=O)C1=CCCN(C)C1` [Arecoline (hydrobromide)] (compound 10 µM), the “phospho-S6 immunofluorescence (z-score)” value by setting is: (co-treatment: GDC0941 450 nM) 0.22; (co-treatment: lapatinib 1 uM) 0.44; (co-treatment: vehicle) 0.56.

Turning to `CC(C)(C)NCC(O)c1cc(Cl)c(N)c(Cl)c1` (configuration not stated) [Clenbuterol (hydrochloride)] (compound 10 µM), the “phospho-S6 immunofluorescence (z-score)” value came out at 1.42 (co-treatment: GDC0941 450 nM), 1.64 (co-treatment: lapatinib 1 uM) and 0.37 (co-treatment: vehicle).

`O=C(O[C@H]1C[C@H]2CC[C@@H](C1)[N+]21CCCC1)C(O)(c1ccccc1)c1ccccc1` [Trospium (chloride)] (compound 10 µM): the “phospho-S6 immunofluorescence (z-score)” value reads like this: (co-treatment: GDC0941 450 nM) -0.76; (co-treatment: lapatinib 1 uM) 0.26; (co-treatment: vehicle) -1.07.

As to `CN1[C@@H]2C[C@@H](OC(=O)[C@H](CO)c3ccccc3)C[C@H]1[C@@H]1O[C@@H]12` [Scopolamine (hydrobromide)] (compound 10 µM), the “phospho-S6 immunofluorescence (z-score)” value (co-treatment: GDC0941 450 nM) was -1.4, the “phospho-S6 immunofluorescence (z-score)” value (co-treatment: lapatinib 1 uM) was -0.16 and the “phospho-S6 immunofluorescence (z-score)” value (co-treatment: vehicle) came out at 0.68.

For `COc1ccc2c(c1)[C@]13CCCC[C@@H]1[C@H](C2)N(C)CC3` [Dextromethorphan (hydrobromide hydrate)] (compound 10 µM), the “phospho-S6 immunofluorescence (z-score)” value (co-treatment: GDC0941 450 nM) is -0.24, the “phospho-S6 immunofluorescence (z-score)” value (co-treatment: lapatinib 1 uM) was -0.31 and the “phospho-S6 immunofluorescence (z-score)” value (co-treatment: vehicle) is 0.42.

As for `C[N+]1(C)[C@@H]2C[C@@H](OC(=O)[C@H](CO)c3ccccc3)C[C@H]1[C@@H]1O[C@@H]12` [Methscopolamine (bromide)] (compound 10 µM), the “phospho-S6 immunofluorescence (z-score)” value runs as follows: (co-treatment: GDC0941 450 nM) 0.05; (co-treatment: lapatinib 1 uM) 0.43; (co-treatment: vehicle) 0.6.

Take `COc1ccc2c(c1)[nH]c1c(C)nccc12` [Harmine] (compound 10 µM): the “phospho-S6 immunofluorescence (z-score)” value by setting is: (co-treatment: GDC0941 450 nM) -0.75; (co-treatment: lapatinib 1 uM) -1.57; (co-treatment: vehicle) -1.55.

For `COc1ccc(C(=O)c2c(C)n(CCN3CCOCC3)c3cc(I)ccc23)cc1` (compound 10 µM), the “phospho-S6 immunofluorescence (z-score)” value was -3.18 (co-treatment: GDC0941 450 nM), -1.01 (co-treatment: lapatinib 1 uM) and -3.47 (co-treatment: vehicle).

On to `CC(C)C[C@H]1C(=O)N2CCC[C@H]2[C@]2(O)O[C@](NC(=O)[C@@H]3C=C4c5cccc6[nH]c(Br)c(c56)C[C@H]4N(C)C3)(C(C)C)C(=O)N12` [Bromocriptine (mesylate)] (compound 10 µM), for which the “phospho-S6 immunofluorescence (z-score)” value runs as follows: (co-treatment: GDC0941 450 nM) -3.83; (co-treatment: lapatinib 1 uM) -3.57; (co-treatment: vehicle) -1.61.
